Measured values from PubChem BioAssay AID1159580 (chemical genetic matrix, 2015).
“And” between values parts separate entries of the source, which are not always exact repeats. Equal values may be shown once. The whole screen tested about 5,500 compounds, of which about 2,000 (36%) were called active. Roughly 18% stayed inconclusive and do not appear here. No stated cut-off is given here; in the data, active means normalized growth mostly below about 0.91 (no sharp cut-off); inconclusive means no clear call, values can overlap the other calls; inactive means mostly above about 0.92. This is one part of the list.

Assay: chemical genetic growth profiling, strain panel (AID 1159580);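 further: tested at 20 µM; growth read once vehicle control cultures reached saturation at 30 °C; 1 = growth at the plate median or of vehicle wells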
Details: S. cerevisiae deletion strains, growth OD

Measured: normalized growth

C=C[C@H]1CN2CC[C@H]1C[C@H]2[C@H](O)c1ccnc2ccccc12
inactive: locus YAL013W, strain DEP1, stronger effect = lower value 1.01 | locus YAL021C, strain ccr4, stronger effect = lower value 1 | locus YAL026C, strain drs2, stronger effect = lower value 0.995 | locus YAL030W, strain snc1, stronger effect = lower value 0.997 | locus YBL061C, strain skt5, stronger effect = lower value 0.995 | locus YBR009C, strain hhf1, stronger effect = lower value 0.992 | locus YBR021W, strain FUR4, stronger effect = lower value 1.01 | locus YBR023C, strain chs3, stronger effect = lower value 0.992 | locus YBR171W, strain sec66, stronger effect = lower value 1 | locus YBR229C, strain ROT2, stronger effect = lower value 1.01 | locus YBR231C, strain swc5, stronger effect = lower value 0.984 | locus YBR279W, strain paf1, stronger effect = lower value 1 | locus YCL011C, strain gbp2, stronger effect = lower value 1.01 | locus YCL016C, strain dcc1, stronger effect = lower value 0.994 | locus YCL029C, strain bik1, stronger effect = lower value 0.969 | locus YCL061C, strain MRC1, stronger effect = lower value 0.983 | locus YCL069W, strain vba3, stronger effect = lower value 1.01 | locus YCR088W, strain abp1, stronger effect = lower value 1 | locus YDL005C, strain med2, stronger effect = lower value 0.997 | locus YDL035C, strain GPR1, stronger effect = lower value 0.986 | locus YDL040C, strain nat1, stronger effect = lower value 0.999 | locus YDL074C, strain BRE1, stronger effect = lower value 1.04 | locus YDL101C, strain DUN1, stronger effect = lower value 0.988 | locus YDL134C, strain PPH21, stronger effect = lower value 1 | locus YDL185W, strain tfp1, stronger effect = lower value 0.965 | locus YDL192W, strain arf1, stronger effect = lower value 0.979 | locus YDR001C, strain nth1, stronger effect = lower value 0.986 | locus YDR069C, strain doa4, stronger effect = lower value 1.01 | locus YDR101C, strain arx1, stronger effect = lower value 0.985 | locus YDR137W, strain rgp1, stronger effect = lower value 1.02 | locus YDR150W, strain NUM1, stronger effect = lower value 0.966 | locus YDR159W, strain sac3, stronger effect = lower value 0.949 | locus YDR162C, strain NBP2, stronger effect = lower value 1.01 | locus YDR195W, strain ref2 0.959 | locus YDR297W, strain sur2, stronger effect = lower value 1 | locus YDR318W, strain mcm21, stronger effect = lower value 0.989 | locus YDR334W, strain swr1, stronger effect = lower value 1 | locus YDR335W, strain msn5, stronger effect = lower value 0.993 | locus YDR388W, stronger effect = lower value 0.979 | locus YDR392W, strain spt3, stronger effect = lower value 0.999 | locus YDR502C, strain sam2, stronger effect = lower value 0.979 | locus YEL003W, strain gim4, stronger effect = lower value 0.995 | locus YEL037C, strain rad23, stronger effect = lower value 0.993 | locus YEL061C, strain CIN8 (second series), stronger effect = lower value 0.999 | locus YEL061C, strain CIN8, stronger effect = lower value 1 | locus YER015W, strain faa2, stronger effect = lower value 1 | locus YER016W, strain bim1, stronger effect = lower value 0.975 | locus YER110C, stronger effect = lower value 0.976 | locus YER111C, strain swi4, stronger effect = lower value 1.01 | locus YER155C, strain BEM2 (second series), stronger effect = lower value 0.977 | locus YER155C, strain BEM2, stronger effect = lower value 0.98 | locus YER167W, strain BCK2, stronger effect = lower value 1.01 | locus YFR010W, strain ubp6, stronger effect = lower value 1.01 | locus YGL078C, strain dbp3, stronger effect = lower value 0.985 | locus YGL086W, strain mad1, stronger effect = lower value 0.99 | locus YGL167C, strain pmr1, stronger effect = lower value 0.987 | locus YGL173C, strain kem1, stronger effect = lower value 0.977 | locus YGL227W, strain vid30, stronger effect = lower value 1 | locus YGL240W, strain doc1, stronger effect = lower value 0.984 | locus YGL248W, strain PDE1, stronger effect = lower value 1.01 | locus YGL253W, strain hxk2, stronger effect = lower value 1 | locus YGR078C, strain PAC10, stronger effect = lower value 1.01 | locus YGR135W, strain pre9, stronger effect = lower value 0.974 | locus YGR229C, strain SMI1, stronger effect = lower value 1.02 | locus YGR252W, strain gcn5, stronger effect = lower value 0.982 | locus YHR013C, strain ard1, stronger effect = lower value 1 | locus YHR027C, strain rpn1, stronger effect = lower value 0.997 | locus YHR030C, strain SLT2, stronger effect = lower value 1 and 0.969 | locus YHR079C, strain IRE1 (second series), stronger effect = lower value 0.986 | locus YHR079C, strain IRE1, stronger effect = lower value 0.968 | locus YHR094C, strain hxt1, stronger effect = lower value 0.973 | locus YHR129C, strain ARP1, stronger effect = lower value 1.01 | locus YHR142W, strain chs7, stronger effect = lower value 1 | locus YHR200W, strain rpn10, stronger effect = lower value 0.981 | locus YIL066C, strain RNR3, stronger effect = lower value 1 | locus YIL073C, strain SPO22, stronger effect = lower value 0.927 | locus YIL125W, strain kgd1, stronger effect = lower value 0.994 | locus YIR030C, strain dcg1, stronger effect = lower value 0.979 | locus YJL092W, strain hpr5, stronger effect = lower value 0.999 | locus YJL095W, strain BCK1 (second series), stronger effect = lower value 0.998 | locus YJL095W, strain BCK1, stronger effect = lower value 1.04 and 0.962 | locus YJL115W, strain asf1, stronger effect = lower value 1 | locus YJL129C, strain trk1, stronger effect = lower value 0.988 | locus YJL134W, strain LCB3, stronger effect = lower value 0.995 | locus YJL154C, strain vps35, stronger effect = lower value 1 | locus YJL164C, strain tpk1, stronger effect = lower value 1.01 | locus YJL166W, strain qcr8, stronger effect = lower value 0.95 | locus YJL168C, strain set2, stronger effect = lower value 0.986 | locus YJL187C, strain SWE1 (second series), stronger effect = lower value 0.977 | locus YJR043C, strain POL32, stronger effect = lower value 1.01 | locus YJR066W, strain TOR1, stronger effect = lower value 0.942
